Assay outcomes (PubChem)
Cycloheximide cs – affects cycloheximide protein synthesis inhibition readout, counter-screen; cell reporter, cycloheximide protein synthesis inhibition counterscreen; max response, %; 12% of 300,000 active; in the data active means max response mostly above about 13%, no sharp cut-off; inactive means mostly below about 14%; further: read at 38.3 µM for the half of the compounds with a filed dose; 0% is about no effect
Pf growth 48h – P. falciparum growth inhibition at 48 hours (one generation) | P. falciparum luciferase growth in erythrocytes, 48 h | Potency, µM (series often up to 28.7 µM), for the others: at the highest dose activity change, negative = inhibition, hits mostly inhibitors | 5.9% of 310,000 active | AID 504832; further: potency means the concentration at half of the fitted maximal effect; on the % scale 0 is the no-effect control and ±100 the full control effect
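Cell-based growth assay: transgenic P. falciparum expressing firefly luciferase, cultured in red cells within RPMI 1640 containing 0.5% w/v Albumax, 24 mM bicarbonate and gentamycin. A drop in luciferase activity indicates inhibition.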
Shiga toxin inh – inhibitors of Shiga toxin in Vero cells; Vero cells, Shiga toxin protein synthesis inhibition reporter; inhibition, % at 38.7 µM; 9.2% of 290,000 active; in the data active means inhibition mostly above about 28%, no sharp cut-off; inactive means mostly below about 43%; further: 0% is about no effect
AMA1-RON2 inh – AMA1-RON2 (P. falciparum) interaction inhibition | AlphaScreen AMA1-biotinylated RON2 peptide binding | Potency, µM (series often up to 58.2 µM), without a hit: top-dose activity change, negative = inhibition, usual class: inhibitors | 0.2% of 360,000 active | AID 720542;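 further: potency means the concentration at half of the fitted maximal effect; 0% = vehicle wells and -100% = peptide control; nearly all actives have a fitted effect of over 45% in size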
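AMA1 (3D7) with his tag at 25 nM final met compounds first, then biotinylated RON2 peptide at 25 nM; detection used donor plus acceptor beads, 10 µg/mL apiece, read by AlphaScreen after 30 min at room temperature.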
HCV inhibitor – inhibitors of hepatitis C virus infection. Potency, µM (doses to about 41.8 µM), for the others: at the top dose activity change, negative = inhibition, most hits filed as inhibitors. AID 651820. Huh7.5.1 HCVcc-Cre infection, luciferase reporter, 44 h. 3.4% of 340,000 active; further: potency means the concentration at half of the fitted maximal effect; on the % scale 0 is the no-effect control and ±100 the full control effect
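Cells (1,000/well) were plated 4 h before compound, then infected with HCVcc-Cre virus (~0.5 moi). After 44 h further culture, infection was read as luciferase luminescence following a 15 min substrate incubation at room temperature.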
Pf growth 96h – inhibits malaria parasite growth, 96 h. P. falciparum luciferase reporter growth, 96 h. Potency, µM (top dose mostly 28.7 µM), inactives show at the top dose activity change, negative = inhibition, most hits filed as inhibitors. 6.9% of 320,000 active. AID 504834; further: potency means the concentration at half of the fitted maximal effect; on the % scale 0 is the no-effect control and ±100 the full control effect
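P. falciparum expressing integrated firefly luciferase grown in erythrocytes (2% hematocrit, 0.05% parasitemia final) with compounds for 96 hours at 37 C, 5% CO2. Growth inhibition read as loss of luminescence after adding luciferase detection reagent.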
* = called active by the depositor; i = inactive; ? = inconclusive; . = not tested or not shown; + = active, no number; [ ] = dose if it differs, or a comment. Only some compounds are listed: those with a hit (about 21% of all), similar ones and a draw of the others. Unless noted, the call rests on the fitted dose curve; in most records, active means well fitted curve in the direction sought with a large enough effect; inconclusive means small, poorly fitted or top-dose-only effect, or another doubt; inactive means no such curve, though single readings can be large; an effect the other way counts as inactive or inconclusive.

SMILES | Cycloheximide cs | Pf growth 48h | Shiga toxin inh | AMA1-RON2 inh | HCV inhibitor | Pf growth 96h
C[C@@H]1CN([C@@H](C)CO)C(=O)c2cc(Br)cnc2O[C@H]1CN(C)C(=O)c1ccc2c(c1)OCO2 | . | . | . | -2% | . | .
COc1ccc(-c2nc(CC(=O)O)cs2)cc1 | -1 | . | -5 | 5% | 12% | 42%
COc1ccc(Cn2c(=O)[nH]c3cc(C(=O)Nc4ccccc4C)ccc32)cc1 | -1 | -13% | -6 | 0% | 0% | -11%
Cc1cc(C(=O)N/N=C2\CC(=O)CC(C)(C)C2)c(C)n1-c1ccccc1 | 87* | ? | 89* | 48% | -19% | ?
c1cncc(-c2nnc(-c3ccco3)o2)c1 | 1 | 32% | 16 | 4% | 12% | -7%
Cc1cc(OC(=O)c2ccco2)c2c3c(c(=O)oc2c1)CCCC3 | -3 | . | -5 | 23% | ? | 3.7µM*
O=C(Nc1cccc2nsnc12)c1ccc2c(c1)OCCO2 | 30* | 156% | 108* | 56% | 0% | 15%
O=C(C1CCCCC1)N1CCC(c2nc3ccccc3[nH]2)CC1 | 2 | -25% | -2 | 0% | -5% | 9.3µM*
O=C(C1CCN(S(=O)(=O)c2ccc(Br)s2)CC1)N1CCCCC1 | -1 | -27% | -3 | -10% | ? | 6%
CCOC(=O)C1CCN(Cc2oc(CO)cc(=O)c2O)CC1 | 15 | . | 33* | -29% | 20% | ?
CCn1c(-c2ccccc2SC)n[nH]c1=S | -1 | i | -4 | 7% | -2% | ?
C=CCNc1ncnc2c1[nH]c1ccc(C)cc12 | 43* | ? | 79* | 15% | ? | ?
N#Cc1c(N2CCCC2)nsc1-c1ccccc1 | 52* | 56% | 102* | 79% | -23% | 69%
COc1ccc(C/C(N)=N/OC(=O)Cc2ccccc2)cc1 | 9 | 11% | 2 | 19% | 21% | ?
CC(=O)N(O)CCCCCNC(=O)CCC(=O)N(O)CCCCCNC(=O)CCC(=O)N(O)CCCCCN | 0 | ? | -13 | 172% | 14µM* | ?
CCCOc1ccc(/C=N/Nc2ccccc2[N+](=O)[O-])c(O)c1 | 58* | 233% | 74* | -16% | 11% | 14%
N#C/C(=C\c1ccc(OCc2cccc(C(=O)O)c2)cc1)C(=O)NCc1ccco1 | 52* | 185% | 101* | -10% | 2% | 319%
O=C(CCn1c(=O)sc2ccccc21)NCc1ccc2c(c1)OCO2 | 12* | 106% | 6 | -23% | 7% | 8%
O=C(COC(=O)c1ccccc1[N+](=O)[O-])Nc1nnc(-c2ccccc2)o1 | . | -2% | . | 68% | 6% | -2%
COc1ccc(-c2csc(-c3ccc(C(=O)O)cc3)n2)cc1 | 27* | 245% | 61* | -3% | 25% | i
Cc1ccc(C(=O)NNC(=O)CCCCC(=O)NNC(=O)c2ccc(C)cc2)cc1 | -2 | 9% | -6 | 22% | 5% | ?
COC(=O)c1cc(C)ccc1/C=C1/Cc2c(C)cc(C)cc2C1=O | . | . | . | -23% | ? | .
O=C(Nc1ccc(Cl)c(Cl)c1)c1cccc(S(=O)(=O)NCc2cccnc2)c1 | -4 | 4% | -12 | 18% | 14µM* | ?
Cc1ccc(-c2noc(CCC(=O)Nc3ccc4c(c3)OCO4)n2)cc1 | 2 | 23% | 19 | -7% | -9% | 2.3µM*
COc1cccc(/C=N/c2nc3ccccc3[nH]2)c1O | 2 | -3% | -11 | 31% | 2% | -23%
SMILES | Cycloheximide cs | Pf growth 48h | Shiga toxin inh | AMA1-RON2 inh | HCV inhibitor | Pf growth 96h
Cc1cccc(NC2=NCC(=O)N2Cc2cccs2)c1 | 8 | 20% | -3 | ? | 1% | 7%
COC(=O)c1sccc1NC(=O)Nc1ccc(C)cc1 | 45* | 190% | 87* | -9% | 9% | 2%
COC(=O)c1sccc1NC(=O)/C=C/c1ccc(Cl)cc1 | 9 | 120% | 39 | 3% | 5% | 13µM*
CCCC/C=C/[C@H](c1ccccc1)[C@H](CO)Cc1ccccc1 | 5 | . | 40 | . | . | .
O=C(/C=C/[C@H]1O[C@@H](n2cnc3c(NC(=O)c4ccccc4)ncnc32)[C@H](O)[C@@H]1O)NCCc1ccc(F)cc1 | . | . | . | 18% | . | .
O=C(Nc1cccc(Cl)c1)c1ccc(-n2cncn2)c([N+](=O)[O-])c1 | 14 | 12µM* | 15 | 12% | ? | ?
CCCCN1CC(O)=C(c2nc3ccccc3s2)C1=N | 25* | 11% | 44 | 5% | -11% | .
COC(=O)c1ccccc1NC(=S)NC(=O)COc1ccccc1Cl | -3 | 26% | -7 | 22% | -12% | 24%
CCC1(c2ccc(F)cc2)NC(=O)N(CC(=O)Nc2cc(S(=O)(=O)N(C)C)ccc2Cl)C1=O (centres undefined) | -2 | ? | -8 | 0% | ? | ?
O=C(CCn1c(=O)oc2cc(Cl)ccc21)Nc1ccc(N2CCOCC2)cc1 | -5 | -15% | -9 | 6% | ? | 13%
Nc1nnc(-c2ccc(Cl)cc2)o1 | 7 | ? | 36 | 1% | 15% | 56%
O=C1C(Br)=C(c2ccccc2)C(c2ccccc2)=C1c1ccccc1 | . | . | . | -11% | 6.3µM* | .
Cc1nn(-c2ccccc2)c2sc(C(=O)c3c(N)n(C)c(=O)n(C)c3=O)cc12 | 7 | 1.5µM* | 16 | -17% | -18% | ?
COCOCCn1cc(CN2CCS(=O)(=O)N(Cc3ccc(-c4cccc(CO)c4)cc3)C(C)C2=O)nn1 (centres undefined) | . | . | . | -5% | . | .
O=C1C(Cl)=C(NCCCN2CCOCC2)C(=O)N1CCc1ccccc1 | 24* | 12% | 29 | 0% | -19% | ?
CCN(CC(=O)Nc1ccc(NC(C)=O)cc1)C(=O)CSC(c1ccccc1)c1ccccc1 | . | ? | . | -1% | 10µM* | -21%
N/C(Cc1ccc(Cl)cc1)=N\OC(=O)c1cccc2ccccc12 | 23* | ? | 37 | 12% | 7.1µM* | ?
COc1ccc(S(=O)(=O)Nc2c(O)c3ccccc3oc2=O)cc1 | 15* | -11% | 69* | 7% | 12% | 1%
COc1ccc(N2CC(C(=O)N3CCN(S(=O)(=O)c4ccc(F)c(F)c4)CC3)CC2=O)c(OC)c1 (centres undefined) | . | . | . | 10%[11.6 µM] | -2% | .
CCOC(=O)c1c(NC(=O)C2c3ccccc3Oc3ccccc32)sc(C(C)=O)c1C | -3 | ? | -10 | 0% | 0.79µM* | ?
c1ccn(-c2ccc(N3CCOCC3)cc2)c1 | 38* | ? | 49* | -28% | 16% | 106%
